From PubChem
Shown are actives, neighbours in structure and some others; about 2.6% of the full set was active somewhere.
Granule exo inh: lytic granule exocytosis inhibition | inhibition, % at 10 µM | 0.66% of 360,000 active | TALL-104 LAMP-1 surface exposure, flow cytometry; cells stimulated with thapsigargin and PMA;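 active means inhibition above about 55%, limit read from the data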
PRMT1 FP inh: PRMT1 (human) inhibition, primary screen. Q99873. recombinant PRMT1, activity-based probe fluorescence polarization. 1.3% of 370,000 active. inhibition, % at 2.79 µM;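 active means inhibition above about 21% made by adding two undisclosed values, limit read from the data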
ABHD5 PLIN5 PPI: blocks binding of human ABHD5 to perilipin-5; Q00G26+Q8WTS1; Split G. princeps luciferase complementation, luminescence, 4 h; inhibition, % at 4 µM; 0.78% of 360,000 active; AID 602281;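 active means inhibition above the mean inhibition across every tested compound plus 3 SD, cut at about 22% in these data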;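 further: 0% = DMSO only wells and the 100% control is not disclosed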
NOD2 RIPK2 PPI: inhibitors of human NOD2-RIPK2 interaction | O43353 | CHO BLA complementation NOD2-RIPK2, CCF4 ratio | inhibition, % at 4.98 µM | 0.38% of 360,000 active | AID 624267; in the data active means inhibition above about 21%;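 further: 0% = vehicle only and 100% = reference blocker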
TLR4 MyD88 comp: blocks binding of human TLR4 to MyD88; inhibition, % at 8.4 µM; 0.18% of 200,000 active; HeLa CL3-4 TLR4/MyD88 BLA complementation, FRET ratio; O00206+Q99836; in the data active means inhibition above about 25%;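 further: 0% = vehicle and 100% = reference inhibitor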
TLR9-MyD88 block: TLR9-MyD88 interaction inhibition; Q9NR96+Q99836; CHO BLA complementation TLR9-MyD88, CCF4 FRET ratio; inhibition, % at 4.98 µM; 0.21% of 340,000 active;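 active means inhibition above the mean over all tested compounds plus 3 SD, cut at about 21% in these data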;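 further: 0% = DMSO only wells and 100% = clavulanate BLA inhibitor control wells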
PRMT1 inh conf: confirmation of human PRMT1 inhibitors. shares compounds with PRMT1 FP inh. 42% of 3,300 active. recombinant His-PRMT1, activity-based probe fluorescence polarization. inhibition, % at 2.79 µM. AID 687036;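 active means mean inhibition across replicates above the hit cutoff derived for the earlier primary screen, cut at about 22% in these data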
* = called active by the depositor.

What do the screens show for `Cc1cc(-c2n[nH]c(=S)n2/N=C/c2c[nH]c3ccccc23)n[nH]1`?
Granule exo inh: -3; PRMT1 FP inh: 8; ABHD5 PLIN5 PPI: -2; NOD2 RIPK2 PPI: 8; TLR9-MyD88 block: 12

Results for CN(C)c1ccccc1-c1cc(NC=O)c2ncc(-c3cccc(C(F)(F)F)c3)n2c1 ?
Granule exo inh: -12; PRMT1 FP inh: 135*; ABHD5 PLIN5 PPI: -3; NOD2 RIPK2 PPI: -5; PRMT1 inh conf: 25*

How did NC(=O)c1c(N)[nH]c(C(=O)c2ccccc2)c1-c1ccc2c(c1)OCO2 do in these assays?
PRMT1 FP inh: -1

What do the screens show for `CC(O)(c1cccc(F)c1)c1nc(-c2cnc3ccccc3c2)cs1` (stereo not given)?
Granule exo inh: 0; PRMT1 FP inh: -2; ABHD5 PLIN5 PPI: 0; NOD2 RIPK2 PPI: -10

What do the screens show for `S=c1[nH]nc(COc2ccccc2)n1/N=C/C=C/c1ccco1`?
Granule exo inh: -4; PRMT1 FP inh: 33*; ABHD5 PLIN5 PPI: 0; NOD2 RIPK2 PPI: -17; PRMT1 inh conf: 1

What do the screens show for `O=C(CCc1c[nH]c2ccccc12)NCCc1ccc(O)cc1`?
Granule exo inh: -5; PRMT1 FP inh: -3; ABHD5 PLIN5 PPI: 6; NOD2 RIPK2 PPI: -7; TLR9-MyD88 block: 1

What do the screens show for `CCn1c(CNC(=O)c2ccccc2F)nnc1SCC(=O)NC1CCCCC1`?
Granule exo inh: -14; PRMT1 FP inh: 2; ABHD5 PLIN5 PPI: -7; NOD2 RIPK2 PPI: 0; TLR4 MyD88 comp: -3; TLR9-MyD88 block: 2

Results for S=c1[nH]nc(-c2ccncc2)n1/N=C/C(Cl)=C\c1ccccc1 ?
Granule exo inh: -2; PRMT1 FP inh: 34*; ABHD5 PLIN5 PPI: 19; NOD2 RIPK2 PPI: 5; TLR4 MyD88 comp: 1; TLR9-MyD88 block: -7; PRMT1 inh conf: 19

How did Cc1cc(S(=O)(=O)Nc2ccc(N3CCOCC3)cc2)ccc1Br do in these assays?
Granule exo inh: -6; PRMT1 FP inh: 29*; ABHD5 PLIN5 PPI: -2; NOD2 RIPK2 PPI: 3; TLR9-MyD88 block: -11; PRMT1 inh conf: 4

How did Cc1ccc(-c2nc3nc4ccccc4nc3n2Cc2ccco2)cc1 do in these assays?
Granule exo inh: -1; PRMT1 FP inh: 2; ABHD5 PLIN5 PPI: 7; NOD2 RIPK2 PPI: -4; TLR4 MyD88 comp: -1; TLR9-MyD88 block: -31

Results for Cc1ccc(S(=O)(=O)CCC(=O)Nc2cc(C)on2)cc1 ?
Granule exo inh: -3; PRMT1 FP inh: 5; ABHD5 PLIN5 PPI: 2; NOD2 RIPK2 PPI: -11; TLR9-MyD88 block: -9

How did C=CCSC1=N/C(=C\c2cc(OCC)c(OC(C)=O)c([N+](=O)[O-])c2)C(=O)S1 do in these assays?
Granule exo inh: 0; PRMT1 FP inh: 28*; ABHD5 PLIN5 PPI: -1; NOD2 RIPK2 PPI: -8; TLR4 MyD88 comp: -12; TLR9-MyD88 block: -15; PRMT1 inh conf: 8

What do the screens show for `COC(=O)C1=NN(c2ccc(C)cc2)C2C(=O)N(c3ccccc3OC)C(=O)C12` (stereo not given)?
Granule exo inh: 1; PRMT1 FP inh: -10; ABHD5 PLIN5 PPI: -1; NOD2 RIPK2 PPI: -11; TLR9-MyD88 block: -4

How did NC(=O)c1sc2nc(-c3ccco3)ccc2c1N do in these assays?
Granule exo inh: 6; PRMT1 FP inh: 51*; ABHD5 PLIN5 PPI: 9; NOD2 RIPK2 PPI: 4; TLR4 MyD88 comp: -4; TLR9-MyD88 block: -8; PRMT1 inh conf: 17

How did O=S1(=O)c2cc(Cl)ccc2N2CC[C@H](C2)N1Cc1ccc(Cl)c(Cl)c1 do in these assays?
PRMT1 FP inh: 3

How did Cc1cc(C)c2ccc(=S)[nH]c2n1 do in these assays?
Granule exo inh: -2; PRMT1 FP inh: 38*; ABHD5 PLIN5 PPI: 2; NOD2 RIPK2 PPI: -5; TLR4 MyD88 comp: 1; TLR9-MyD88 block: -1; PRMT1 inh conf: 16

How did Cc1ccc(C)c(CN2CCSCC2)c1 do in these assays?
Granule exo inh: -5; PRMT1 FP inh: 1; ABHD5 PLIN5 PPI: -4; NOD2 RIPK2 PPI: 0; TLR9-MyD88 block: 0

Results for c1ccc(Nc2cccc(Nc3ccccc3)n2)cc1 ?
Granule exo inh: 9; PRMT1 FP inh: 37*; ABHD5 PLIN5 PPI: -27; NOD2 RIPK2 PPI: 4; TLR4 MyD88 comp: 12; TLR9-MyD88 block: -5; PRMT1 inh conf: 42*

What do the screens show for `CCC[n+]1c(C)sc2c(OC)ccc(OC)c21`?
Granule exo inh: 5; PRMT1 FP inh: 40*; ABHD5 PLIN5 PPI: 1; NOD2 RIPK2 PPI: -1; TLR4 MyD88 comp: -15; TLR9-MyD88 block: -5; PRMT1 inh conf: 17

What do the screens show for `Cc1cccc(N2C(=O)CC(Sc3ccccc3C(=O)O)C2=O)c1` (stereo not given)?
Granule exo inh: 19; PRMT1 FP inh: 60*; ABHD5 PLIN5 PPI: 9; NOD2 RIPK2 PPI: -13; TLR4 MyD88 comp: -10; TLR9-MyD88 block: -2; PRMT1 inh conf: 22*

How did COc1ccc(Cl)cc1NC(=S)N(CCCN1CCOCC1)Cc1cn(C)c2ccccc12 do in these assays?
Granule exo inh: 6; PRMT1 FP inh: 34*; ABHD5 PLIN5 PPI: 8; NOD2 RIPK2 PPI: -1; TLR4 MyD88 comp: -2; TLR9-MyD88 block: -9; PRMT1 inh conf: 37*

What do the screens show for `COC(=O)CCC(=O)NC(=S)Nc1ccc(S(=O)(=O)N2CCCC2)cc1`?
Granule exo inh: -1; PRMT1 FP inh: -3; ABHD5 PLIN5 PPI: -3; NOD2 RIPK2 PPI: -12; TLR4 MyD88 comp: 0; TLR9-MyD88 block: 5

How did COC(=O)c1c(NC(=O)CN2CCC3(O)CCCCC3C2c2ccc(OC)cc2OC)sc(C)c1C (stereo not given) do in these assays?
Granule exo inh: -2; PRMT1 FP inh: 30*; ABHD5 PLIN5 PPI: -16; NOD2 RIPK2 PPI: -8; TLR4 MyD88 comp: -12; TLR9-MyD88 block: -6; PRMT1 inh conf: 13

Results for Cn1cccc1C(=O)N1CCN(S(=O)(=O)c2ccc(Br)s2)CC1 ?
PRMT1 FP inh: -1

How did CCOC(=O)C1(c2ccccc2)SC(C(=O)OCC)(c2ccccc2)S1 (stereo not given) do in these assays?
Granule exo inh: 1; PRMT1 FP inh: 71*; ABHD5 PLIN5 PPI: -5; NOD2 RIPK2 PPI: -3; TLR9-MyD88 block: 2; PRMT1 inh conf: 59*
